Measurements: PubChem BioAssay (EPA / NIEHS)
Inconclusive results are not listed. Activity calls are given as the source filed them. Rule for the calls: active = hit-call score of the fitted dose curve at least 0.9, where 1 is the maximum; inconclusive = response in the unintended direction; inactive = score below 0.9.

Experiment: ACEA_ER_80hr: ACEA Biosciences xCELLigence Real-Time Cell Analysis on Estrogen Receptor Agonism for Proliferation (AID 2282667)
Conditions: T47D proliferation, impedance (xCELLigence), 80 h
Outline: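 T47D human breast cells were seeded on electrode plates, monitored overnight, then exposed continuously to compounds in eight-point 1:4 dilutions from 100 uM (max 0.5% DMSO). Impedance-based growth was read at 80 h, fitted upward relative to DMSO.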

| SMILES | outcome | AC50 |
| --- | --- | --- |
| COc1ccc(C=O)cc1 | inactive |  |
| C=CC#N | inactive |  |
| Clc1ccc(COC(Cn2ccnc2)c2ccc(Cl)cc2Cl)cc1 (stereo not drawn) | inactive |  |
| c1cc[c]([Hg][c]2ccccc2)cc1 | inactive |  |
| CCCCCCCCC(=O)NCc1ccc(O)c(OC)c1 | inactive |  |
| COP(=O)(OC)O/C(=C\Cl)c1cc(Cl)c(Cl)cc1Cl | inactive |  |
| NC(=S)Nc1ccccc1 | inactive |  |
| ClC1=C(Cl)[C@]2(Cl)[C@H]3[C@H]([C@H]4C=C[C@H]3C4)[C@@]1(Cl)C2(Cl)Cl | inactive |  |
| O=C(O)Cc1ccccc1 | inactive |  |
| Cl/C=C\C[N+]12CN3CN(CN(C3)C1)C2 | inactive |  |
| CC1(C)CCC(Cc2ccc(Cl)cc2)C1(O)Cn1cncn1 (stereo not drawn) | inactive |  |
| CN(C)P(=O)(N(C)C)N(C)C | inactive |  |
| COc1cc(OC)nc(NC(=O)NS(=O)(=O)c2ncccc2C(=O)N(C)C)n1 | inactive |  |
| Nc1ccc(-c2ccc(N)c(Cl)c2)cc1Cl | inactive |  |
| O=[N+]([O-])c1ccc(O)c([N+](=O)[O-])c1 |  | 75.8 µM (active) |
| COc1ccc(C(O)(c2cncnc2)C2CC2)cc1 (stereo not drawn) | inactive |  |
| ClC(Cl)=C(Cl)C(Cl)=C(Cl)Cl | inactive |  |
| O=C1CCCN1 | inactive |  |
| C[C@H]1O[C@@H](O[C@H]2[C@@H](O)C[C@H](O[C@H]3[C@@H](O)C[C@H](O[C@H]4CC[C@@]5(C)[C@H](CC[C@@H]6[C@@H]5CC[C@]5(C)[C@@H](C7=CC(=O)OC7)CC[C@]65O)C4)O[C@@H]3C)O[C@@H]2C)C[C@H](O)[C@@H]1O | inactive |  |
| COc1ccccc1OC | inactive |  |
| CC1CN1P(=O)(N1CC1C)N1CC1C (stereo not drawn) | inactive |  |
| CC1(C)Cc2cccc(O)c2O1 | inactive |  |
| CC(C)OC(=O)Nc1ccccc1 | inactive |  |
| Cc1cc(=O)[nH]o1 | inactive |  |

| SMILES | outcome | AC50 |
| --- | --- | --- |
| CC(=O)C(Cl)C(=O)N(C)C (stereo not drawn) |  | 0.272 µM (active) |
| COP(=S)(OC)Oc1c(Cl)cc(C)cc1Cl | inactive |  |
| [O-][Cl+2]([O-])O | inactive |  |
| Nc1ccc(Cl)cc1C(=O)c1ccccc1 | inactive |  |
| C=CCc1ccc(OC)cc1 | inactive |  |
| Clc1nc(Cl)nc(Cl)n1 | inactive |  |
| CC(C)(c1ccc(OCC2CO2)cc1)c1ccc(OCC2CO2)cc1 (stereo not drawn) | inactive |  |
| CCC[CH2][Sn]([Cl])([Cl])[Cl] | inactive |  |
| CC(C)c1cccc(C(C)C)c1O | inactive |  |
| CC(=[OH+])/C=C(/C)[O-].CC(=[OH+])/C=C(/C)[O-].CC(=[OH+])/C=C(/C)[O-].[Al] | inactive |  |
| c1ccc(N=NNc2ccccc2)cc1 | inactive |  |
| CC(C)=C[C@@H]1[C@@H](C(=O)OCc2coc(Cc3ccccc3)c2)C1(C)C | inactive |  |
| CCOP(=S)(OCC)SCSP(=S)(OCC)OCC | inactive |  |
| Cc1ccccc1C(=O)Nc1cccc(OC(C)C)c1 | inactive |  |
| CCC[CH2][Sn]([CH2]CCC)([CH2]CCC)[O]C(=O)c1ccccc1 | inactive |  |
| CCCCCCCCCl | inactive |  |
| N#CCCO | inactive |  |
| CC(=O)c1cc(C(C)(C)C)cc2c1CCC2(C)C | inactive |  |
| O=Cc1cccc(Oc2ccccc2)c1 | inactive |  |
| O=C(O)CCC(F)(C(F)(F)F)C(F)(F)F | inactive |  |
| ClCc1ccccn1 | inactive |  |
| CCOP(=O)(CN(CCO)CCO)OCC | inactive |  |
| CCOP(=S)(OCC)Oc1nc(Cl)c(Cl)cc1Cl | inactive |  |
| O=C(Cc1ccccc1)c1ccccc1 | inactive |  |
